Data taken from the supplement of paper PMC6555819.

Legend:
Assay in all cases: PBM binding z-score (relative to random genomic background probes); higher = stronger binding; sequences stand for … in GC…GCGATTGACAGCGTAGAATGAAGG
[1] = tested on: FXR:RXRa (NR concentration 270 nM, RXRa partner concentration 90 nM)
Procedure, shortened: (§1)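 Ligand-free nuclear receptor dimers were applied to custom Agilent 4×180K protein-binding microarrays whose double-stranded probes carried direct-repeat seeds, single-nucleotide variants, half-site ablations and random human genomic background sequences in 34-nt variable regions. Incubation lasted 1 h. Binding z-scores were computed against the random background probes from regression-normalized fluorescence.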

[2] = tested on: LXRa:RXRa (NR concentration 270 nM, RXRa partner concentration 90 nM)
Procedure, shortened: as §1

[3] = tested on: LXRa homodimer (NR concentration 270 nM)
Procedure, shortened: as §1

[4] = tested on: LXRb:RXRa (NR concentration 270 nM, RXRa partner concentration 90 nM)
Procedure, shortened: as §1

[5] = tested on: LXRb homodimer (NR concentration 270 nM)
Procedure, shortened: as §1

[6] = tested on: PPARa:RXRa (NR concentration 270 nM, RXRa partner concentration 90 nM)
Procedure, shortened: as §1

[7] = tested on: PPARg:RXRa (NR concentration 180 nM, RXRa partner concentration 90 nM)
Procedure, shortened: as §1

[8] = tested on: PPARg:RXRa 270nM:90nM, anti-RXR (NR concentration 270 nM, RXRa partner concentration 90 nM)
Procedure, shortened: as §1

[9] = tested on: PPARg:RXRa 30nM:10nM, anti-RXR (NR concentration 30 nM, RXRa partner concentration 10 nM)
Procedure, shortened: as §1

[10] = tested on: PPARg:RXRa 90nM:30nM, anti-RXR (NR concentration 90 nM, RXRa partner concentration 30 nM)
Procedure, shortened: as §1

[11] = tested on: PPARg:RXRa DBDmut IVT, anti-RXR (DBD mutation: RXRa K156A/R161A, NR concentration 270 nM, RXRa partner concentration 90 nM)
Procedure, shortened: as §1

[12] = tested on: PPARg:RXRa IVT, anti-PPARg (NR concentration 270 nM, RXRa partner concentration 90 nM)
Procedure, shortened: as §1

[13] = tested on: PPARg DBDmut:RXRa IVT, anti-PPARg (DBD mutation: PPARg1 K132A/R137A, NR concentration 270 nM, RXRa partner concentration 90 nM)
Procedure, shortened: as §1

[14] = tested on: PPARg DBDmut IVT, anti-PPARg (DBD mutation: PPARg1 K132A/R137A, NR concentration 270 nM)
Procedure, shortened: as §1

[15] = tested on: PPARg homodimer (NR concentration 180 nM)
Procedure, shortened: as §1

[16] = tested on: PXR:RXRa (NR concentration 270 nM, RXRa partner concentration 90 nM)
Procedure, shortened: as §1

[17] = tested on: PXR homodimer (NR concentration 270 nM)
Procedure, shortened: as §1

[18] = tested on: RARa:RXR (NR concentration 270 nM, RXRa partner concentration 90 nM)
Procedure, shortened: as §1

[19] = tested on: RARa homodimer (NR concentration 270 nM)
Procedure, shortened: as §1

[20] = tested on: RARb:RXRa (NR concentration 270 nM, RXRa partner concentration 90 nM)
Procedure, shortened: as §1

| Sequence | PBM binding z-score [1] | PBM binding z-score [2] | PBM binding z-score [3] | PBM binding z-score [4] | PBM binding z-score [5] | PBM binding z-score [6] | PBM binding z-score [7] | PBM binding z-score [8] | PBM binding z-score [9] | PBM binding z-score [10] | PBM binding z-score [11] | PBM binding z-score [12] | PBM binding z-score [13] | PBM binding z-score [14] | PBM binding z-score [15] | PBM binding z-score [16] | PBM binding z-score [17] | PBM binding z-score [18] | PBM binding z-score [19] | PBM binding z-score [20] |
| --- | --- | --- | --- | --- | --- | --- | --- | --- | --- | --- | --- | --- | --- | --- | --- | --- | --- | --- | --- | --- |
| CGTCCAAGGTCCTAGGAGGTCAGTGAAGACAGAT | 1.97 | 1.66 | 0.256 | 1.71 | -0.518 | 2.44 | 0.157 | 0.654 | -0.57 | 0.21 | -0.235 | 0.579 | -1.17 | -1.02 | 1.48 | 3.01 | 0.587 | 2.87 | 0.328 | 2.42 |
| TCAGACAGGTGAAGGTAACGCAGGTACGCAGTCG | 0.226 | 0.481 | -0.607 | 0.397 | -0.402 | 1.16 | 0.779 | 1.98 | 3.58 | 2.71 | 2.13 | 1.24 | 0.76 | 0.126 | -0.401 | 0.411 | -0.161 | 0.66 | 0.254 | 1.16 |
| CGAACTCGGTCAAGGACAGTGAATCTCCGCACGC | 0.923 | 0.427 | -0.214 | -0.232 | -0.75 | 0.927 | 0.826 | 0.618 | -0.54 | -0.129 | 3.2 | 2.25 | -0.0732 | -0.272 | -0.336 | 0.0143 | -0.196 | 0.378 | -0.323 | 2.62 |
| CAAACTAGGTCACAGGAAGGTCAAAGTCCGCATG | 5.68 | 6.01 | 4.15 | 4.78 | 1.18 | 6.19 | 9.73 | 7.57 | 5.77 | 7.73 | 8.64 | 8.8 | 3.59 | 2.12 | 6.59 | 5.73 | 1.51 | 7.15 | 2.2 | 4.93 |
| AGAATGAGGTTATACGTAGATCAGTGAAGAAAGT | 1.96 | 1.82 | 0.00702 | 1.51 | 0.326 | 2.96 | 1.92 | 2.13 | 0.914 | 1.38 | 3.57 | 2.11 | 1.37 | 1.44 | 0.559 | 1.15 | 0.463 | 1.56 | 0.81 | 1.39 |
| ACTCGGAGGACAAAGGGCAGAGCTACGCCAGTGA | 0.0109 | 0.0817 | -0.605 | -0.115 | -0.71 | 1.88 | 3.1 | 4.39 | 2.2 | 4.28 | 0.11 | 0.678 | -1.42 | -1.85 | 0.364 | -0.273 | -0.407 | 0.077 | -0.16 | 2.17 |
| ACTATTAGTTGAGACGTGGGCAACCGATAGGTTG | -0.344 | -0.403 | -0.444 | -0.738 | 0.00492 | -1.07 | 0.429 | -0.3 | -0.0556 | -0.44 | -0.218 | -0.152 | 0.175 | 0.352 | -0.426 | -0.64 | -0.53 | -0.914 | -0.357 | -0.226 |
| TAGCCTAGATCATTCAGGGGCCAGTATAGAAAGC | -0.33 | -0.505 | -0.351 | -0.00287 | -0.168 | 0.0623 | 0.276 | 0.125 | -0.256 | -0.407 | 1.21 | 1.03 | -0.343 | 0.115 | -0.77 | -0.495 | -0.234 | 0.0251 | -0.596 | 0.0871 |
| GATACAGGGTCAAGGCCAGACTACGCGTATTGAT | 6.8 | 3.95 | 0.21 | 3.72 | -0.0563 | 5.69 | 6.16 | 5.88 | 2.85 | 4.87 | 2.8 | 3.83 | 0.238 | 0.461 | 2.54 | 4.03 | 0.191 | 4.98 | 0.813 | 4.6 |
| CCTGCTAGGTCAACGGTCAGCTAAAGCAGCTCGC | 4.13 | 3.09 | 0.58 | 2.17 | 0.4 | 4 | 6.12 | 6.08 | 3.98 | 6.08 | 4.82 | 4.76 | 0.645 | -0.543 | 2.2 | 1.8 | -0.372 | 2.89 | 0.262 | 4.45 |
| AGAATGAGGTTATACGTAGATCAGGGGAGAAAGT | 1.99 | 1.93 | 0.147 | 1.96 | 0.558 | 3.05 | 1.83 | 2.06 | 0.697 | 1.06 | 4.24 | 2.13 | 1.07 | 0.577 | 0.74 | 1.36 | 0.423 | 1.87 | 1.13 | 1.45 |
| GCTGCTAGGTCAACTTATGGTCAGCTAAAGCTCG | 4.49 | 2.98 | 0.539 | 2.52 | 0.4 | 3.87 | 2.95 | 3.14 | 0.913 | 2.31 | 4.77 | 4.25 | -0.352 | -0.235 | 2.49 | 2.17 | -0.587 | 3.6 | 0.316 | 4.4 |
| TCTCGGAGGACACGAAGGTCAGAACTTTCCAGAG | 0.92 | 1.16 | 0.605 | 1.31 | -0.708 | 1.69 | 0.527 | 1.59 | 2.55 | 1.96 | 1.69 | 0.656 | 0.251 | -1.14 | 1.13 | 1.84 | 1.09 | 1.81 | 0.264 | 3.08 |
| ATCTCTAGGTAAAAGTTCAGTGAGTCCCGAGGAT | 0.932 | 1.64 | 1.36 | 1.11 | 0.656 | 4.26 | 7.9 | 7.98 | 7.48 | 9.16 | 2.37 | 3.88 | 1.34 | 1.28 | 1.47 | 2.06 | 2.57 | 1.47 | 0.867 | 2.21 |
